Results on six molecules are retold here after PubChem BioAssay AID2283162 (EPA ToxCast).

The assay concerns the target human Insulin-like Growth Factor 1 Receptor (IGF1R), IGF1R (gene 3480) (UniProt P08069). The assay can be described thus: NVS_ENZ_hIGF1R: NovaScreen (NVS) Enzymatic Assay for human Insulin-like Growth Factor 1 Receptor (IGF1R). As to the method: NVS_ENZ_hIGF1R is a biochemical, single-readout assay that uses extracted gene-proteins in a cell-free assay. Measurements were taken 1 hour after chemical dosing in a 384-well plate.NVS_ENZ_hIGF1R is one of one assay component(s) measured or calculated from the NVS_ENZ_hIGF1R assay. It is designed to make measurements of enzyme activity, a form of enzyme reporter, as detected with fluorescence intensity signals by Fluorescence and electrophoretic mobility shift technology.Data from the assay component NVS_ENZ_hIGF1R was analyzed into 1 assay endpoint. This assay endpoint, NVS_ENZ_hIGF1R, was analyzed in the positive analysis fitting direction relative to DMSO as the negative control and baseline of activity. Using a type of enzyme reporter, loss-of-signal activity can be used to understand changes in the enzymatic activity as they relate to the gene IGF1R. Furthermore, this assay endpoint can be referred to as a primary readout, because this assay has produced multiple assay endpoints where this one serves a enzymatic activity function. To generalize the intended target to other relatable targets, this assay endpoint is annotated to the kinase intended target family, where the subfamily is receptor tyrosine kinase.
Binding assays used specific radioligands (tritiated, iodinated) with non-radioactive competitive displacement ligands in agonist or antagonist protocols (as indicated) and various reference compounds and inhibitors to titrate specific binding to receptors and transporters. Most enzyme assays (CYPs, kinases, phosphatases, proteases, HDACs) used recombinant protein and specific substrates (fluorescence mostly, some colorimetric and radioactive) and inhibitors, followed by a biochemical separation of substrate and product. All assays for the biochemical HTS were initially run in duplicate at a single concentration (10 uM for CYP450 assays and 25 uM for all others). Assay-chemical combinations meeting a pre-defined threshold (e.g., 30% inhibition and other criteria defined below) were then run in singleton concentration-response format with maximum concentration of 20 uM for CYPs and 50 uM for all others. Each assay was run with positive and negative controls, and concurrent controls on every plate. The follow-up (secondary) screen tested active chemical-pairs in concentration series, as well as a few additional assays not tested in the primary screen, some selected negative inactives, and several cases re-run in the concentration series for confirmatory purposes.

Inconclusive results are not listed. Active and inactive are the calls of the source. How the source made its calls: active means hit-call score of the fitted dose curve at least 0.9, where 1 is the maximum; inconclusive means response in the unintended direction; inactive means score below 0.9.

Chain of human Insulin-like Growth Factor 1 Receptor (IGF1R), IGF1R (gene 3480) (P08069 whole entry, looked up): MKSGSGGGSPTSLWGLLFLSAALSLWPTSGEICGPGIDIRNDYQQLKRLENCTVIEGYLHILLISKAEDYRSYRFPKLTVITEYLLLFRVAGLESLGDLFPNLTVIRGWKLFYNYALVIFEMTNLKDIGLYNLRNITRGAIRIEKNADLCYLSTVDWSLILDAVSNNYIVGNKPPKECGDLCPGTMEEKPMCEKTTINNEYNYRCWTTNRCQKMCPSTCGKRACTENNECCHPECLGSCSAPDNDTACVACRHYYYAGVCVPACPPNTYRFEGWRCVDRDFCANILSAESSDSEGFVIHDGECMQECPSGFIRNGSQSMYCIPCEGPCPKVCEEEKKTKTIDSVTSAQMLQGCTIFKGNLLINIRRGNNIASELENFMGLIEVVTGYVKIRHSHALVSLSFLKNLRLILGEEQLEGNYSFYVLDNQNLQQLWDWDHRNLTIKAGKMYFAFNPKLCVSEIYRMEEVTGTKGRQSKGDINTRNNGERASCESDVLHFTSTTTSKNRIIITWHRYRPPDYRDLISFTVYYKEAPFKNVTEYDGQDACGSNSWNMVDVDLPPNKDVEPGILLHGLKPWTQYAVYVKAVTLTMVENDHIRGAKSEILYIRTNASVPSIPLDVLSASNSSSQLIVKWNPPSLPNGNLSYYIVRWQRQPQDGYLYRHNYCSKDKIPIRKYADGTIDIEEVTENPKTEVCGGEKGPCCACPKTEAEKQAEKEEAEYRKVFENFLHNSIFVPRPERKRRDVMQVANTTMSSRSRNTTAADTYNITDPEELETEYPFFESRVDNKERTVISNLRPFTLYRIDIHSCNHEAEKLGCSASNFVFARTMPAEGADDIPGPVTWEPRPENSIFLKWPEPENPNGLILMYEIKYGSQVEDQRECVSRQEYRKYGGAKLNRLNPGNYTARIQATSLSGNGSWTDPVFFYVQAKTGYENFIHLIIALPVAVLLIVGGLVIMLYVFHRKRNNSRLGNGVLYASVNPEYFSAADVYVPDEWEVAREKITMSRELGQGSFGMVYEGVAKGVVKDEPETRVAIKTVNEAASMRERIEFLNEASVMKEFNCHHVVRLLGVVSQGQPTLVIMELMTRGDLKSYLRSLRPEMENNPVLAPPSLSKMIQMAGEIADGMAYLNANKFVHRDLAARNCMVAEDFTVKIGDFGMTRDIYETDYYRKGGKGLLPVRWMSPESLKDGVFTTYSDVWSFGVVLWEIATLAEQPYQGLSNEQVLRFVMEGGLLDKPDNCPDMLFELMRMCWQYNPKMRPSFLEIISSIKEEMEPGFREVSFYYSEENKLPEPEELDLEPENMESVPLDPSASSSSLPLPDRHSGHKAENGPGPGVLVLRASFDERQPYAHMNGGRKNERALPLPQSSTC

As to `CC(C)C(=O)OCC(C)(C)C(OC(=O)C(C)C)C(C)C` (stereo unspecified), the outcome was inactive.

As to `O=C(N[C@H]1CN2CCC1CC2)c1ccc2c(c1)OCCO2`, the outcome was inactive.

Take `CCC1(c2ccccc2)C(=O)N=C(O)NC1=O` (stereo unspecified): the result was inactive.

For `CC(C)(C)c1cc(O)ccc1O`, the result was inactive.

As to `Clc1cccc(Cl)c1`, the result was inactive.

For the molecule `CN(C)[C@@H]1C(=O)C(C(N)=O)=C(O)[C@@]2(O)C(=O)C3=C(O)c4c(O)cccc4[C@@](C)(O)[C@H]3[C@H](O)[C@@H]12`, the concentration at half-maximal activity (AC50) is 39.4 µM (active).
